Results as given in PubChem BioAssay (NCI).
The panel holds about 79,000 compounds, 15% with a hit somewhere; the sample as a whole holds those more often. Values without a mark were called inactive. Active and inactive are the calls of the source. No stated cut-off is given here; in the data, active means growth inhibition above about 70%; inactive means the rest.

assay: NCI Yeast Anticancer Drug Screen. Data for the cln2 rad14 strain (AID 165);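 further: 0% = growth equal to vehicle treated cultures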; conditions: S. cerevisiae cln2 rad14 strain, at 50.0 µM (retest, dose inferred, filed as 5.0), stronger effect = higher value
In short: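 Each compound was tested on cln2 rad14 yeast. Inhibition of growth was calculated against vehicle-exposed controls.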

| Compound | growth inhibition |
| --- | --- |
| N#Cc1c(SCc2ccc(Cl)cc2)nsc1Nc1ccc(Cl)cc1 | 97% (active) |
| CC(CO)(Nc1ccc([N+](=O)[O-])cc1[N+](=O)[O-])C(=O)O (stereo not given) | 99% (active) |
| O=[N+]([O-])/C(C(Cl)=C(Cl)Cl)=C(/Nc1ccccc1)Sc1ccccc1 | 99% (active) |
| CC(SCc1ccccc1)C(=O)O (stereo not given) | -1% |
| O=C1C2(Cl)C(Cl)=C(Cl)C1(Cl)C1(Cl)C(Cl)=C(Cl)C(=O)C21Cl (stereo not given) | 89% (active) |
| O=C(CNC(=O)c1ccccc1)Oc1c(Cl)c(Cl)c(Cl)c(Cl)c1Cl | 42% |
| CN(C)c1nc(NNS(=O)(=O)c2ccc(N)cc2)nc(N(C)C)n1 | -6% |
| CC1(C(Cl)(Cl)Cl)C=CC(O)(C#CC2(O)C=CC(C)(C(Cl)(Cl)Cl)C=C2)C=C1 (stereo not given) | 97% (active) |
| COCCN1C(=O)C2c3[nH]c4ccccc4c3C3CCC(C(C)(C)C)CC3C2C1=O (stereo not given) | 96% (active) |
| Cc1nc(N)sc1N=Nc1cccc(Cl)c1Cl | 4% |
| ClC1=C(Cl)C2c3ccccc3C1c1ccccc12 | 97% (active) |
| C=C/C=C/CC=C | -50% |
| C/C(=N\NC(=S)NCc1ccccc1)c1nccnc1C | 98% (active) |
| COC(=O)c1cc(OC)c(OC)c(OC)c1 | 60% |
| Nc1nc2c(ccc3ccccc32)s1 | 33% |
| N=C(N)c1ccc(N=Nc2cc(/C=C/c3ccccc3)ccc2O)cc1 | 98% (active) |
| O=C1NC(=O)N(c2ccc([N+](=O)[O-])cc2)C1=O | 5% |
| O=C(Nc1cc(Cl)cc(Cl)c1)OCCCl | 63% |
| Cc1[nH]nc(-c2ccon2)c1N=O | 48% |
| O=C(O)CCC(=O)c1ccc(C2CCCC2)c2ccccc12 | 42% |

| Compound | growth inhibition |
| --- | --- |
| CC12CC(Br)(Br)C(=O)C3C1CCCC32 | 35% |
| O=[N+]([O-])c1ccc(NSc2ccccc2)cc1 | 99% (active) |
| CCC1CCC(CC)C1=O (stereo not given) | 3% |
| Cc1cc(C(C)(CC(C)C)c2ccc(O)c(C)c2)ccc1O | 98% (active) |
| N#CC1C(=O)SC2c3ccccc3C(=O)c3ccccc3C12 (stereo not given) | 36% |
| COc1ccc(C2C3=C(CCCC3=O)Oc3cc4c(cc32)OCO4)cc1 (stereo not given) | 67% |
| CCC(c1cccc(O)c1)C(CC)c1cccc(O)c1 (stereo not given) | 74% (active) |
| CCCCCCCCCCCC1C(C#N)C(=O)NC(=O)C1C#N (stereo not given) | 82% (active) |
| O=C(NNC(=O)c1cccc(C(=O)NNC(=O)c2ccc(Cl)c(Cl)c2)n1)c1ccc(Cl)c(Cl)c1 | 76% (active) |
| CCOC(=O)CCC(NC(=O)c1ccc(NC(OC)c2nc3cc(C(F)(F)F)ccc3nc2-c2ccccc2)cc1)C(=O)OCC (stereo not given) | 80% (active) |
| CCOC(=O)c1c(C)[nH]c(CO)c1C | 0% |
| S=C(NC(=S)Nc1ccc(Cl)cc1)Nc1ccc(Cl)cc1 | -8% |
| O=S(=O)(c1ccc(OCC(O)COc2ccc(S(=O)(=O)c3ccc(OCC4CO4)cc3)cc2)cc1)c1ccc(OCC2CO2)cc1 (stereo not given) | 25% |
| C=C(C)C(=O)OC1CC2=CC(CC3(C)OC3C3OC(=O)C(=C)C13)OC2=O (stereo not given) | 15% |
| c1ccc2c(c1)C[n+]1ccc3ccccc3c1-c1c3ccccc3cc[n+]1C2 | 18% |
| CCN(CC)CCOC(=O)Cc1cccc2c(=O)cc(-c3cccs3)oc12 | 17% |
| C=C1C(=O)OC2C/C(C)=C/CC/C(C)=C/CCC3(COC(C)=O)OC3CC12 (stereo not given) | 95% (active) |
| CN1C=CC(C(O)(c2ccccc2)c2ccccc2)CC1 (stereo not given) | 4% |
| OCc1cccc2c1Oc1ccccc1S2 | 17% |
| COC(=O)c1[nH]c(=O)c(C#N)c(C(=O)OC)c1C(=O)c1ccc(Cl)c(Cl)c1 | 61% |
